The record followed here is ChEMBL document CHEMBL3433997, “St. Jude Leishmania screening dataset” (2016).

Format in all cases: functional
Assay [1] deals with Solute carrier family 2, facilitated glucose transporter member 1 (Homo sapiens) (UniProt P11166). Kind of assay: ST_JUDE_LEISH: Cytotoxicity at 2uM final concentration against transgenic Leishmania Mexicana promastigotes LmGLUT1 that are glucose transport deficient and complemented with the human glucose transporter GLUT1. Activity is measured by DNA content using SYBR green in vitro.

Assay [2] deals with Hexose transporter 1 (Plasmodium falciparum) (UniProt O97467). As to the kind of experiment: ST_JUDE_LEISH: Cytotoxicity at 2uM final concentration against transgenic Leishmania Mexicana promastigotes LmPfHT that are glucose transport deficient and complemented with the Plasmodium falciparum hexose transporter. Activity is measured by DNA content using SYBR green in vitro.
Assay [3] has as its target Glucose transporter (Leishmania mexicana) (UniProt O61059). As to the kind of experiment: ST_JUDE_LEISH: Cytotoxicity at 2uM final concentration against transgenic Leishmania Mexicana promastigotes LmGT2 that are glucose transport deficient and complemented with the L. Mexicana glucose transporter 2. Activity is measured by DNA content using SYBR green in vitro.

SMILES strings stand for the structures.

Sequence of Solute carrier family 2, facilitated glucose transporter member 1 (Homo sapiens) (P11166 whole entry): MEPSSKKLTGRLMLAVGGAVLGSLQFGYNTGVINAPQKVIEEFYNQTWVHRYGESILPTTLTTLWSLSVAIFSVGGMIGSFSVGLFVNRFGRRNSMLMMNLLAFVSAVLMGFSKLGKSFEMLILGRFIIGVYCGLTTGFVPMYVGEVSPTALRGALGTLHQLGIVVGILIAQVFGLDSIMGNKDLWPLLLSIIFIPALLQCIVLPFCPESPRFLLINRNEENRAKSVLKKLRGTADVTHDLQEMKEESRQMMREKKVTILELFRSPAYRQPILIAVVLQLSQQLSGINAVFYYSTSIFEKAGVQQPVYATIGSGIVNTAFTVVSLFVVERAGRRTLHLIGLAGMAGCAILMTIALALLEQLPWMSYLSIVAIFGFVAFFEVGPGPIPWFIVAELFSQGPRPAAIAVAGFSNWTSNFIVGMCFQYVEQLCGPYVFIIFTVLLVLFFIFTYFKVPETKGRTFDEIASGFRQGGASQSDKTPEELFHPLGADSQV

For `Cc1cc(N(C)C)nc(Nc2ccc(NC(=O)c3cccc(F)c3)cc2)n1`, the inhibition in assay [1] worked out at 3.36%; in assay [2], 10.1%; in assay [3] it was 3.75%.
For `CN1CCN(Cc2ccc(OCc3cccc(COc4ccc(CN5CCN(C)CC5)cc4I)c3)c(I)c2)CC1`, in that order: 1.53%, 0.72% and -0.68%.
For `CN1CCN(CCCN(Cc2ccc(-c3cccc(CNCc4ccc5c(c4)OCO5)c3)cc2)C(=O)Nc2ccccc2)CC1`, in that order: 4.2%, 4.92% and 4.03%.
On to `COC1CCC(C(=O)Nc2ccc(-c3cccc(-c4nc5cc(C(F)(F)F)ccc5[nH]4)c3)cc2)CC1` (stereo not given), for which the inhibition in assay [1] is 0.64%; in assay [2], -0.27%; in assay [3], 0.65%.
For `COc1ccc(-c2cccc(NC(=O)c3cccc(C#N)c3)c2)cc1CN1CCNCC1`, in that order: 11%, 11.2% and 10.6%.
Consider `O=C(/C=C/c1ccc(Cl)cc1Cl)NCCCCCN1CCC(c2c[nH]c3ccccc23)CC1`, for which the inhibition in assay [1] is -2.21%; in assay [2] it was 0.6%; in assay [3] it was 1.57%.
As for `CCN(CC)CCCC(C)Nc1c2ccc(Cl)cc2nc2ccc(OC)cc12` (stereo not given), the inhibition is 5.81% in assay [1], 1.67% in assay [2] and 3.71% in assay [3].
For `O=C(Nc1ccccc1Br)c1cn(-c2ccccc2)nc1-c1cccc([N+](=O)[O-])c1`, in that order: 10.6%, 10.4% and 8.93%.
On to `CC(C)(C)c1ccc(C(=O)Nc2ccc(NC(=O)c3ccc([N+](=O)[O-])o3)cc2)cc1`, for which the inhibition in assay [1] was found to be 3.39%; in assay [2] it was 4.22%; in assay [3], 1.76%.
Take `CN1CCN(c2ccnc3cc4c(cc23)N(C(=O)Nc2ccc(-c3ccncc3)c3ccccc23)CC4)CC1`: the results for the inhibition in assay [1], in assay [2] and in assay [3] were 3.02%, 2.26% and 3.35%, respectively.
Take `C=CCN(c1ccc(OC)cc1)S(=O)(=O)c1ccc(Cl)c(C(=O)Nc2cccc(C#N)c2)c1`: the inhibition is -1.28% in assay [1], 4.89% in assay [2] and 4.17% in assay [3].
For `COc1cccc(C=Cc2nc(=O)c3ccccc3o2)c1OC`, in that order: 4.18%, 0.32% and 0.45%.
For `O=C(Nc1ccc(CN2CCN(S(=O)(=O)c3cccc(Cl)c3)CC2)cc1)c1cccs1`, in that order: 3.93%, 2.08% and 1.17%.
For `CC(C)C[C@H](NC(=O)c1ccc(OCCN2CCOCC2)cc1)C(=O)NC(/C=N/N1CCCC1=O)C(C)C` (stereo not given in full), in that order: 2.27%, 3.56% and 2.49%.
With `CCN(C(=O)c1ccc(NC(=O)c2cccs2)cc1)c1nc2c(C)cccc2s1`, the values for the inhibition in assay [1], in assay [2] and in assay [3] were 1.43%, 4.28% and 2.9%, respectively.
For `CCCNCc1ccc(-c2ccc(CN(CCOC)C(=O)COc3ccccc3Cl)cc2)nc1`, in that order: -0.3%, 1.54% and -1.95%.
For `CCc1cn2c3c(cc(C(=O)N[C@@H](Cc4cccc(F)c4)[C@H](O)CNC4CCOCC4)cc13)N(C)S(=O)(=O)CC2`, in that order: -0.16%, 0.52% and 1.47%.
For `O=C(Nc1ccc(Cl)c(Cl)c1)N1CCC(NCc2cccc([N+](=O)[O-])c2)CC1`, the inhibition in assay [1] stood at 4.54%; in assay [2], 1.1%; in assay [3], 3.26%.
For `NC(=O)c1sc(-n2cnc3ccc(OCC4CCNCC4)cc32)cc1OCc1ccccc1C(F)(F)F`, in that order: 0.4%, -0.16% and 0.31%.
For the compound `O=S(=O)(Nc1cccc(CCN2CCCCC2CCN2CCCC2)c1)c1ccc(-c2ccccc2)cc1` (stereo not given), the inhibition in assay [1] was 2.86%; in assay [2], -0.3%; in assay [3], -2.73%.
In the case of `c1ccc(CCNCc2cccc(-c3ccccc3CNCc3ccc4c(c3)OCO4)c2)nc1`, the inhibition was 0.71% in assay [1], 0.88% in assay [2] and 0.68% in assay [3].
For `COc1ccc(CNCc2cccc(-c3ccc(-c4nc5cccc(C)c5[nH]4)s3)c2)cc1`, in that order: 3.18%, 2.97% and 2.36%.
For `Cc1cc(N2CCCC2)nc(Nc2ccc(NC(=O)c3ccc(Br)o3)cc2)n1`, in that order: 4.16%, 9.42% and 5.64%.
For `CNC(=O)C1Cc2c([nH]c3ccc(Br)cc23)C2(CCN(CCc3ccccc3)CC2)N1` (stereo not given), in that order: 5.38%, 3.44% and 6.65%.
Regarding `COc1cccc(-c2csc(C(=O)NCC3CCN(Cc4ccc(C(C)C)cc4)C3)c2)c1` (stereo not given), the inhibition in assay [1] is -0.64%; in assay [2], -1.41%; in assay [3], 0.03%.
For `CC(NC(=O)c1cc(-c2ccccc2)nc2c1cnn2C(C)C)C1CC1` (stereo not given), in that order: 1.45%, 0.66% and 0.29%.
For `CCCOc1ccc(OCCCON2C(=N)N=C(N)NC2(C)C)cc1`, in that order: 1.05%, 0.05% and 0.28%.
For `COc1cc(Cc2cnc(N)nc2N)c2ccsc2c1OC`, the inhibition in assay [1] came to 4.16%; in assay [2] it was 3.31%; in assay [3], 1.58%.
For `CCc1c(CCNCCCCCCNC(C)Cc2ccc3c(c2CC)OCO3)ccc(OC)c1OC` (stereo not given), in that order: 4.49%, 3.47% and 1.99%.
For `COc1cccc(C(=O)NC(c2ccccc2OC)c2cc(Cl)c3cccnc3c2O)c1` (stereo not given), in that order: -1.87%, -2.45% and 0.13%.
Take `COc1ccccc1Cn1ccnc1SCC(=O)Nc1cc(C(F)(F)F)ccc1Cl`: the inhibition in assay [1] was -2.21%; in assay [2], -2.15%; in assay [3], -1.55%.
As to `O=C(NCc1cccnc1)C(c1cc2ccccc2o1)N1CCN(C(c2ccccc2)c2ccccc2)CC1` (stereo not given), the inhibition in assay [1] is 1.36%; in assay [2], 2.1%; in assay [3], 0.65%.
For `CCOC(=O)N1NC(=O)N(c2ccccc2)C1(c1ccccc1)c1ccccc1`, in that order: 2.45%, 1.19% and 2.17%.
For `COc1ccc(-c2cccc(NC(=O)c3ccc(Cl)cc3)c2)cc1CN1CCNCC1`, in that order: 2.69%, 0.49% and -0.7%.
For `CCOC(=O)/C(=N\OC(C)(C)C(=O)NCc1ccc(O)c(O)c1)c1csc(NC(c2ccccc2)(c2ccccc2)c2ccccc2)n1`, in that order: -2.31%, -1.09% and -1.17%.

Usually inhibition stands for the change of the read-out against control, counted positive when it falls.
